This is an account of results in PubChem BioAssay (Tox21).

Inconclusive results are not listed. Unmarked numbers belong to inactive results. Unless noted, calls follow the shape of the full dose curve.
% is scaled to controls: 0 for no effect and ±100 for the full control effect.
Also: nearly all actives have a fitted effect of over 50% in size.

One assay can be described thus: qHTS assay to identify small molecule agonists of the endoplasmic reticulum stress response signaling pathway - cell viability counter screen (AID 1159517).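 Also: HeLa cells carrying an ER stress response element beta-lactamase reporter.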 As to conditions: ESRE-bla HeLa viability, CellTiter-Glo luminescence, 5 h; series mostly up to 61 µM; activity change, negative = cytotoxicity: at the top concentration. An outline of the steps: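 Steps: seed 1,500 ESRE-bla HeLa cells per well; incubate overnight at 37 C, 5% CO2; add compounds in DMSO for 5 hr; run FRET substrate 2 hr RT; add CellTiter-Glo, wait 30 min, read luminescence.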
On the technique in general: Quantitative high-throughput screening tests each substance at several concentrations.
For the molecule `NC(=O)c1cc([N+](=O)[O-])cc([N+](=O)[O-])c1`, the “activity change, negative = cytotoxicity” value was -3.58%.

In the case of `CN1CCC(O)(c2ccc(F)cc2)C(C(=O)c2ccc(F)cc2)C1` (stereo not given), the “activity change, negative = cytotoxicity” value was -8.74%.

For `O=[N+]([O-])c1ccc2c3c(cccc13)CC2`, the “activity change, negative = cytotoxicity” value is -14.3%.

Turning to `O=NN1CCCCC1`, the “activity change, negative = cytotoxicity” value was 14.2%.

`CCCCc1ccc(O)cc1`: the “activity change, negative = cytotoxicity” value was -27.4%.

`CC(Oc1ccc(Oc2ncc(C(F)(F)F)cc2Cl)cc1)C(=O)O` (stereo not given): the “activity change, negative = cytotoxicity” value was -8.53%.

Turning to `Clc1ccccc1N1CCNCC1`, the “activity change, negative = cytotoxicity” value was -7.08%.

Take `CC(CC(C#N)(c1ccccc1)c1ccccc1)N(C)C` (stereo not given): the “activity change, negative = cytotoxicity” value was -1.91%.

On to `CC(Cl)(Cl)[N+](=O)[O-]`, for which the “activity change, negative = cytotoxicity” value was 9.82%.

As for `OCCBr`, the “activity change, negative = cytotoxicity” value was 12.9%.

`OC(Cn1cncn1)(c1ccc(F)cc1)c1ccccc1F` (stereo not given): the “activity change, negative = cytotoxicity” value was -2.25%.

`N#CC(Cl)(Cl)Cl`: the “activity change, negative = cytotoxicity” value is 1.4%.

In the case of `CCCCOC(=O)c1ccccc1C(=O)O`, the “activity change, negative = cytotoxicity” value is -6.64%.

For the molecule `N#Cc1c(Cl)cccc1Cl`, the “activity change, negative = cytotoxicity” value is -9.16%.

On to `CC(=O)Nc1cc([As](=O)(O)O)ccc1O`, for which the “activity change, negative = cytotoxicity” value was 11.7%.

As for `COP(N)(=S)Oc1ccccc1C(=O)OC(C)C` (stereo not given), the “activity change, negative = cytotoxicity” value was 0.356%.

`CC1CCC(=O)O1` (stereo not given): the “activity change, negative = cytotoxicity” value was 13.5%.

Regarding `CC(COc1ccc(Oc2ccccc2)cc1)Oc1ccccn1` (stereo not given), the “activity change, negative = cytotoxicity” value was -18%.

Take `CNC(=O)Oc1ccc(N(C)C)c(C)c1`: the “activity change, negative = cytotoxicity” value is -15%.

Take `O=[N+]([O-])c1cccc(O)c1`: the “activity change, negative = cytotoxicity” value is 12.8% [at 78.8 µM].

Consider `CNC(=O)Oc1c(C(C)(C)C)cc(C)cc1C(C)(C)C`, for which the “activity change, negative = cytotoxicity” value was 1.52%.

Take `C[N+](C)=CCl`: the “activity change, negative = cytotoxicity” value is 8.74%.

As to `CCOC(=O)C(c1c(O)c2ccccc2oc1=O)c1c(O)c2ccccc2oc1=O`, the “activity change, negative = cytotoxicity” value was 0.296%.

For the molecule `COCC(=O)N(c1c(C)cccc1C)N1CCOC1=O`, the “activity change, negative = cytotoxicity” value was 11.2%.

As for `Cc1ncc2n1-c1ccc(Cl)cc1C(c1ccccc1F)=NC2`, the “activity change, negative = cytotoxicity” value was -10.6%.

`O=CNC(N1CCN(C(NC=O)C(Cl)(Cl)Cl)CC1)C(Cl)(Cl)Cl` (stereo not given): the “activity change, negative = cytotoxicity” value was -0.466%.

Regarding `CCOC(=O)CP(=O)(OCC)OCC`, the “activity change, negative = cytotoxicity” value is 3.91%.

In the case of `C#C[C@]1(O)C=C[C@H]2[C@@H]3CCC4=CC(=O)CC[C@@H]4[C@H]3CC[C@@]21CC`, the “activity change, negative = cytotoxicity” value was 0.698%.

With `O=C(Nc1ccccc1)N(Cc1ccc(Cl)cc1)C1CCCC1`, the “activity change, negative = cytotoxicity” value is 2.92%.

Turning to `C[C@@H]1CN(C2CCC(C#N)(c3ccc(F)cc3)CC2)CC[C@]1(C(=O)O)c1ccccc1` (stereo not given in full), the “activity change, negative = cytotoxicity” value is -0.909%.

With `C[C@]12CC[C@H]3[C@@H](CC=C4C[C@@H](O)CC[C@@]43C)[C@@H]1CC[C@@H]2O`, the “activity change, negative = cytotoxicity” value is -0.172%.

For the molecule `CC(C(O)c1ccccc1)N(C)C/C=C/c1ccccc1` (stereo not given), the “activity change, negative = cytotoxicity” value was 1.02%.

For the molecule `O=C(Oc1ccc(Br)cc1)N1CCN2CCC1CC2`, the “activity change, negative = cytotoxicity” value was -12.8%.

On to `CN/C(=N\[N+](=O)[O-])NCC1CCOC1` (stereo not given), for which the “activity change, negative = cytotoxicity” value is 0.934%.

`CN1CCN(C(=O)O[C@H]2c3nccnc3C(=O)N2c2ccc(Cl)cn2)CC1`: the “activity change, negative = cytotoxicity” value is -0.549%.

In the case of `CCC/C(=N\OCC)C1=C(O)CC(CC(C)SCC)CC1=O` (stereo not given), the “activity change, negative = cytotoxicity” value is 10.5% [at 78.8 µM].

In the case of `COC(=O)C1=CCCN(C)C1`, the “activity change, negative = cytotoxicity” value is 6.95%.

Turning to `CCC(C)n1c(=O)[nH]c(C)c(Br)c1=O` (stereo not given), the “activity change, negative = cytotoxicity” value is 7.64%.

The next assay can be described thus: qHTS assay to identify small molecule antagonists of the retinoid-related orphan receptor gamma (ROR-gamma) signaling pathway - cell viability counter screen (AID 1159520; active = well fitted cell-killing curve with a large enough effect in the repeat runs). The settings on record: Tet-on RORgamma CHO cells viability, ATP luminescence, 16 h; series mostly up to 92.4 µM; activity, negative = cytotoxicity: at the top concentration. An outline of the steps:
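Tet-on ROR gamma CHO cells were given compounds for 2 hr, then doxycycline hyclate at 1 uM final, and incubated 16 hr at 37 C. Viability was measured as ATP content by CellTiter-Glo luminescence.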
For the molecule `NC(=O)c1cc([N+](=O)[O-])cc([N+](=O)[O-])c1`, the “activity, negative = cytotoxicity” value was -0.249% [at 42.5 µM].

With `O=[N+]([O-])c1ccc2c3c(cccc13)CC2`, the “activity, negative = cytotoxicity” value was 1.2%.

Regarding `O=NN1CCCCC1`, the “activity, negative = cytotoxicity” value is 3.43%.

Regarding `CCCCc1ccc(O)cc1`, the “activity, negative = cytotoxicity” value was -3.51%.

Turning to `Clc1ccccc1N1CCNCC1`, the “activity, negative = cytotoxicity” value was 4.82% [at 42.5 µM].

`OCCBr`: the “activity, negative = cytotoxicity” value is 0.98%.

As to `OC(Cn1cncn1)(c1ccc(F)cc1)c1ccccc1F` (stereo not given), the “activity, negative = cytotoxicity” value was -6.18%.

As to `N#CC(Cl)(Cl)Cl`, the “activity, negative = cytotoxicity” value was 3.09%.

On to `N#Cc1c(Cl)cccc1Cl`, for which the “activity, negative = cytotoxicity” value was 3.84%.

With `CC(=O)Nc1cc([As](=O)(O)O)ccc1O`, the “activity, negative = cytotoxicity” value is 1.31% [at 42.5 µM].

For `COP(N)(=S)Oc1ccccc1C(=O)OC(C)C` (stereo not given), the “activity, negative = cytotoxicity” value was 2.79%.

Take `CC1CCC(=O)O1` (stereo not given): the “activity, negative = cytotoxicity” value is -5.76%.

In the case of `CC(COc1ccc(Oc2ccccc2)cc1)Oc1ccccn1` (stereo not given), the “activity, negative = cytotoxicity” value is -11.8%.

Regarding `CNC(=O)Oc1ccc(N(C)C)c(C)c1`, the “activity, negative = cytotoxicity” value is -1.27%.

`O=[N+]([O-])c1cccc(O)c1`: the “activity, negative = cytotoxicity” value is -3.03%.

Turning to `CNC(=O)Oc1c(C(C)(C)C)cc(C)cc1C(C)(C)C`, the “activity, negative = cytotoxicity” value was 2.06%.

As for `C[N+](C)=CCl`, the “activity, negative = cytotoxicity” value is 5.15%.

Take `CCOC(=O)C(c1c(O)c2ccccc2oc1=O)c1c(O)c2ccccc2oc1=O`: the “activity, negative = cytotoxicity” value is -0.333% [at 42.5 µM].

Turning to `COCC(=O)N(c1c(C)cccc1C)N1CCOC1=O`, the “activity, negative = cytotoxicity” value was -1.19%.

`Cc1ncc2n1-c1ccc(Cl)cc1C(c1ccccc1F)=NC2`: the “activity, negative = cytotoxicity” value is -4.73% [at 42.5 µM].

On to `CCOC(=O)CP(=O)(OCC)OCC`, for which the “activity, negative = cytotoxicity” value was 2.11%.

`C#C[C@]1(O)C=C[C@H]2[C@@H]3CCC4=CC(=O)CC[C@@H]4[C@H]3CC[C@@]21CC`: the “activity, negative = cytotoxicity” value was -5.02% [at 42.5 µM].

With `O=C(Nc1ccccc1)N(Cc1ccc(Cl)cc1)C1CCCC1`, the “activity, negative = cytotoxicity” value is -22.9%.

As for `C[C@@H]1CN(C2CCC(C#N)(c3ccc(F)cc3)CC2)CC[C@]1(C(=O)O)c1ccccc1` (stereo not given in full), the “activity, negative = cytotoxicity” value is 0.665% [at 42.5 µM].

Turning to `C[C@]12CC[C@H]3[C@@H](CC=C4C[C@@H](O)CC[C@@]43C)[C@@H]1CC[C@@H]2O`, the “activity, negative = cytotoxicity” value was 3.04% [at 42.5 µM].

For the molecule `CC(C(O)c1ccccc1)N(C)C/C=C/c1ccccc1` (stereo not given), the “activity, negative = cytotoxicity” value was -7.16% [at 42.5 µM].

As to `O=C(Oc1ccc(Br)cc1)N1CCN2CCC1CC2`, the “activity, negative = cytotoxicity” value is 5.24%.

For the molecule `CN/C(=N\[N+](=O)[O-])NCC1CCOC1` (stereo not given), the “activity, negative = cytotoxicity” value was 3.37%.

Turning to `CN1CCN(C(=O)O[C@H]2c3nccnc3C(=O)N2c2ccc(Cl)cn2)CC1`, the “activity, negative = cytotoxicity” value is -4% [at 42.5 µM].

In the case of `CCC/C(=N\OCC)C1=C(O)CC(CC(C)SCC)CC1=O` (stereo not given), the “activity, negative = cytotoxicity” value is 0.15%.

For `COC(=O)C1=CCCN(C)C1`, the “activity, negative = cytotoxicity” value was 6.97% [at 42.5 µM].

Consider `CCC(C)n1c(=O)[nH]c(C)c(Br)c1=O` (stereo not given), for which the “activity, negative = cytotoxicity” value was 2.17%.
